The full data set covers some 7,900 targets. This sample favours those with a hit. About 0.6% of all pairs of compound and target were hits.
compound: C1=CC=C(C=C1)C2=NC(=C(N2)C3=CC=NC=C3)C4=CC(=C(C=C4)Cl)O; assay: log2 fold change, soluble protein after heating vs DMSO (PISA); higher = thermal stabilisation; K562 cells, 10 uM, 30 min; active = over 0.2 and 3.5 SD of the protein, either way, in both replicates (recomputed)
How it was run: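 Soluble protein was defined as the supernatant after 21,000xg for 90 min. It came from K562 cells at 2×10^6 cells/mL given 10 μM compound for 30 min, heated in aliquots for 3 min across 48°C-58°C, pooled, and extracted in PBS with 0.5% NP-40 at 4°C, and was quantified by TMTpro 16plex LC-MS/MS with equalised channel sums. Thermal stability against control samples, from duplicates, is reported as log2 fold change.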

Sequence of UniProt Q8N4H5 (Q8N4H5 whole entry, looked up): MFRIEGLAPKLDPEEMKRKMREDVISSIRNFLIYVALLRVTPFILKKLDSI
Sequence of UniProt O60701 (O60701 whole entry, looked up): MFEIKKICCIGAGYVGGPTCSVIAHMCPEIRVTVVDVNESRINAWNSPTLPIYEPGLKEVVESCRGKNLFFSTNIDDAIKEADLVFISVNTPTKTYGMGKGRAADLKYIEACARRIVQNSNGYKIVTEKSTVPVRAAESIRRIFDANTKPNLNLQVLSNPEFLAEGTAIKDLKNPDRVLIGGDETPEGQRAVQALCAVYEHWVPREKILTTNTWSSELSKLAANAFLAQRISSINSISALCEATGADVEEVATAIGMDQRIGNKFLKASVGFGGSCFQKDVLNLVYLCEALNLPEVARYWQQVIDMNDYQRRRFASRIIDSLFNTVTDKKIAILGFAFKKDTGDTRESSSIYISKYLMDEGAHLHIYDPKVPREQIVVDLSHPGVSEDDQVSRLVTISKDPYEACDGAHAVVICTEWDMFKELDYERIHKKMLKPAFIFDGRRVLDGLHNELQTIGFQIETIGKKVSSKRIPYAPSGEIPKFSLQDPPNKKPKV
Sequence of UniProt Q6PID6 (Q6PID6 whole entry, looked up): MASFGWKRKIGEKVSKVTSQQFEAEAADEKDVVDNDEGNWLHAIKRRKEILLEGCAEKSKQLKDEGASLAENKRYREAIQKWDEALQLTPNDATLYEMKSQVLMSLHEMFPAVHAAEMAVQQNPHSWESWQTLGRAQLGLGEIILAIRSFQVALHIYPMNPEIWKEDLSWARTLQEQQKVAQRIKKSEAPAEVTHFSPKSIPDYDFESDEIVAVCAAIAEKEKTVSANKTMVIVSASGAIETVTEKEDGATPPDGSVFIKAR
Sequence of UniProt O95155 (O95155 whole entry, looked up): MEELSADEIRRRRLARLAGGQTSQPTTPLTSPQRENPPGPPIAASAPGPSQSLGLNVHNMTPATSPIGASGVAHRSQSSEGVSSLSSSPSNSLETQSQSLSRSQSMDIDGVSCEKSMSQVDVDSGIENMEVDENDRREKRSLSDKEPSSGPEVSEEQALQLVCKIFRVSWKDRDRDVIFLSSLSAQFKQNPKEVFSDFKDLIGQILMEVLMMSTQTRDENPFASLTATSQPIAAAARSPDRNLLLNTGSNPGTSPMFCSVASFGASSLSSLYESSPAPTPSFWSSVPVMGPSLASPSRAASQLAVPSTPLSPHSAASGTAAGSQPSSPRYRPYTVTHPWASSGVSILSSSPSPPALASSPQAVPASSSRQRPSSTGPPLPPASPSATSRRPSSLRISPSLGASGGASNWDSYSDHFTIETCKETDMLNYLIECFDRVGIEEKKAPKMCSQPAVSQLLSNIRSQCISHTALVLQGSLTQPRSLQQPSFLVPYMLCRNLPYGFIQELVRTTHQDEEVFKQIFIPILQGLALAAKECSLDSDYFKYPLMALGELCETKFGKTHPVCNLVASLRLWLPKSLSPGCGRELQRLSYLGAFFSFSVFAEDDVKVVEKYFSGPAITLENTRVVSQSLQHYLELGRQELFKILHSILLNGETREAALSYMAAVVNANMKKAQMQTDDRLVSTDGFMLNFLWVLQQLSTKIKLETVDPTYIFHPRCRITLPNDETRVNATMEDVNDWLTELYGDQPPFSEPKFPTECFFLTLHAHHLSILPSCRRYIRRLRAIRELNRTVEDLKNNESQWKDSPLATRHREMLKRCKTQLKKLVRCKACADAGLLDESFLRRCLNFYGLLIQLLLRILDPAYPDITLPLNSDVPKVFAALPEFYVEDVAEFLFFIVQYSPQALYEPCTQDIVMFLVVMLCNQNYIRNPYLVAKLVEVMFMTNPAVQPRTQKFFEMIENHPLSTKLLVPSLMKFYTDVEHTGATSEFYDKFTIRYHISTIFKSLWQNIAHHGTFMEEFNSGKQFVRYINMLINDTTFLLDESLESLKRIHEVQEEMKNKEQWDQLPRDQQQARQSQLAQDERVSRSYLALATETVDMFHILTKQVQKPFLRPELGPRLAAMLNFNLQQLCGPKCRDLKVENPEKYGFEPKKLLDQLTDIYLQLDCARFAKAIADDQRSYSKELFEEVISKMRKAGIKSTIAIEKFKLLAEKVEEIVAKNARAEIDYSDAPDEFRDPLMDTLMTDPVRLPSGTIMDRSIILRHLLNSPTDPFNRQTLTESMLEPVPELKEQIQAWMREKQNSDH
Sequence of UniProt P43897 (P43897 whole entry, looked up): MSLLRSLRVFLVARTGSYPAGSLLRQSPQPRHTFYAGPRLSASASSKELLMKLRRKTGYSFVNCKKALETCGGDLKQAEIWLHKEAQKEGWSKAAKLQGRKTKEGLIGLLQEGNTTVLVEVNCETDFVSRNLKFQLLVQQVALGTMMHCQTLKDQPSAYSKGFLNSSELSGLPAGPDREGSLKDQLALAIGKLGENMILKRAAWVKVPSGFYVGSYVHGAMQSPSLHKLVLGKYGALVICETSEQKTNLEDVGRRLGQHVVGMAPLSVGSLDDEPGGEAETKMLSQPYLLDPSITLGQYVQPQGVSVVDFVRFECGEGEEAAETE
Sequence of UniProt Q96AX1 (Q96AX1 whole entry, looked up): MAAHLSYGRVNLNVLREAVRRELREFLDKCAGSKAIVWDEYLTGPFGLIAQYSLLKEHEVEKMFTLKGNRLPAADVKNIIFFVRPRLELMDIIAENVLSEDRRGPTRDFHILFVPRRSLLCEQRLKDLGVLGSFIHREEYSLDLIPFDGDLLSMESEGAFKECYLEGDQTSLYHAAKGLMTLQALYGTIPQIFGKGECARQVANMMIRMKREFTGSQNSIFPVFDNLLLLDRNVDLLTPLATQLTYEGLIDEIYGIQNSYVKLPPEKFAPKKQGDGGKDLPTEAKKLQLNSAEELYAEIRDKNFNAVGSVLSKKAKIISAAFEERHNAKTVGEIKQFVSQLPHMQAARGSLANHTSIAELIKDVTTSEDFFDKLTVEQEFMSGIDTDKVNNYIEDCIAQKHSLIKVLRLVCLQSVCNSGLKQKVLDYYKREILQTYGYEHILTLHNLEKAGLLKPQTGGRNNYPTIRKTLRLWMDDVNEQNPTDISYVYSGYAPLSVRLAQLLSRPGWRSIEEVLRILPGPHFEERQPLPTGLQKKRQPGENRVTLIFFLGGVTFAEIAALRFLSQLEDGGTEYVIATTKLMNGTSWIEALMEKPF
Sequence of UniProt Q6VEQ5 (Q6VEQ5 whole entry, looked up): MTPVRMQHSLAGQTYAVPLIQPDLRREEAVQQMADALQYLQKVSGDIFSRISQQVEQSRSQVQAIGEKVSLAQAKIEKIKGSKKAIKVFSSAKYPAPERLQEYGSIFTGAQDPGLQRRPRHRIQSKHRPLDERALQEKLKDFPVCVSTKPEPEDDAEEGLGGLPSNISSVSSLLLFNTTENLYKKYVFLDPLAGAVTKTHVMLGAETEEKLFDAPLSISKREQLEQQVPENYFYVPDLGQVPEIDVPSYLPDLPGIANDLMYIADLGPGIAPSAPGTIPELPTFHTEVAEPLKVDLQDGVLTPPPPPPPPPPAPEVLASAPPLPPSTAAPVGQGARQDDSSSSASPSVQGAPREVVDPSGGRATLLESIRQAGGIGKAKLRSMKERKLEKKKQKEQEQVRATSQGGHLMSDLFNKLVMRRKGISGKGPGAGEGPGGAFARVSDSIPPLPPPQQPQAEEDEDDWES
Sequence of UniProt Q96QU8 (Q96QU8 whole entry, looked up): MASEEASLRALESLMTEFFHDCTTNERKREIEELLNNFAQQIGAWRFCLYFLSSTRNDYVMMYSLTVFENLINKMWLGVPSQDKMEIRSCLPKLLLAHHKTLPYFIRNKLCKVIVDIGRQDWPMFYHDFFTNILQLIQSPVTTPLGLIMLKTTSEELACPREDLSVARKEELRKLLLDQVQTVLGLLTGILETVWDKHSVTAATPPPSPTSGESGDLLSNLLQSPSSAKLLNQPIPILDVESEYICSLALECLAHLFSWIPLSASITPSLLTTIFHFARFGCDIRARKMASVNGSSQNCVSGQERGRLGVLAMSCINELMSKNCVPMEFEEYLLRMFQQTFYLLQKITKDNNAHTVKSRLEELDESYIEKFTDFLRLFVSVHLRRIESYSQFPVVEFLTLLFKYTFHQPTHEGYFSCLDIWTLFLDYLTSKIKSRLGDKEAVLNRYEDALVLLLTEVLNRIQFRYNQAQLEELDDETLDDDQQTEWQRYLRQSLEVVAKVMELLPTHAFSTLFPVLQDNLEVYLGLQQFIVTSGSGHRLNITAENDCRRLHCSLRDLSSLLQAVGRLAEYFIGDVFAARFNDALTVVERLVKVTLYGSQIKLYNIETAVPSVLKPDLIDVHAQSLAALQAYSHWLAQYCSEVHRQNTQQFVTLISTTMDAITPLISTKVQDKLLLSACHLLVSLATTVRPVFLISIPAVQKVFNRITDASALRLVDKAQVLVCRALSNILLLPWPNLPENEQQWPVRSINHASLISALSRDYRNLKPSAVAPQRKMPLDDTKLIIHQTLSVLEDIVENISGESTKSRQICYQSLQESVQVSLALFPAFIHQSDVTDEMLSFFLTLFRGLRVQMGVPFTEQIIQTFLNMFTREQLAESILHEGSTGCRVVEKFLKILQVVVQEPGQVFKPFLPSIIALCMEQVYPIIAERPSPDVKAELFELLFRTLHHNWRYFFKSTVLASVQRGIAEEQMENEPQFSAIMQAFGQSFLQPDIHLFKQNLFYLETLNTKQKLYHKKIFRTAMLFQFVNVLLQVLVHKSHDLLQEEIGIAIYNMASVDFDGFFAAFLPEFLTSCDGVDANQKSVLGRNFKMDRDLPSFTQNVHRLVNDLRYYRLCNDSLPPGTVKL
Sequence of UniProt Q9BXJ8 (Q9BXJ8 whole entry, looked up): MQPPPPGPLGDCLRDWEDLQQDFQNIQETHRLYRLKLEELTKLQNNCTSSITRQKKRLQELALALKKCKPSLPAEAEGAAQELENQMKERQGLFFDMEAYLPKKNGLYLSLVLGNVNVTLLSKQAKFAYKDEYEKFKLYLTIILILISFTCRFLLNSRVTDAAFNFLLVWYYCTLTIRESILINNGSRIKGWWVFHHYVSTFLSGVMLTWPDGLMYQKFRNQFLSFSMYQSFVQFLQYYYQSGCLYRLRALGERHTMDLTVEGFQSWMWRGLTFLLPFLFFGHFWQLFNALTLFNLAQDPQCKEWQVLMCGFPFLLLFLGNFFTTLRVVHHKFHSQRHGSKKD

log2 fold change, inactive:
TRAPPC8 (UniProt Q9Y2L5) -0.068
TOMM5 isoform 2 (UniProt Q8N4H5) -0.123
TTC33 (UniProt Q6PID6) -0.045
TSFM (UniProt P43897) 0.11
XPO6 (UniProt Q96QU8) -0.01
VPS35L (UniProt Q7Z3J2) 0.014
UBE4B isoform 4 (UniProt O95155) 0.026
TOP2A isoform 4 (UniProt P11388) 0.077
TMEM128 (UniProt Q5BJH2) -0.081
WASH2P (UniProt Q6VEQ5) 0.014
UTP3 (UniProt Q9NQZ2) -0.255
UGDH (UniProt O60701) 0.017
WDR43 (UniProt Q15061) -0.008
TNFRSF10A (UniProt O00220) -0.026
XPOT (UniProt O43592) -0.047
VPS33A (UniProt Q96AX1) 0.005
VPS13B (UniProt Q7Z7G8) 0.032
TMEM63B (UniProt Q5T3F8) -0.076
U2AF2 (UniProt P26368) 0.012
TMEM120A (UniProt Q9BXJ8) -0.02
TXN2 (UniProt Q99757) -0.02
TOM1 isoform 2 (UniProt O60784) -0.053
VPS33B (UniProt Q9H267) 0.019

Source: the supplement of paper PMC10849652
